Values joined by “and” are separate entries in the source; they are usually repeats but may differ in a detail not shown here. Equal entries are not always repeated. Hit rate of the full screen: of about 16,000 compounds, about 5,700 (36%) were called active. Inconclusive results (about 24%) are left out. Some of the results follow. Values without a mark were called inactive. Calls come from the whole dose curve; as a rule, active = well fitted curve in the direction sought with a large enough effect; inconclusive = small, poorly fitted or top-dose-only effect, or effect the other way; inactive = no such curve, though single readings can be large or run the other way.
target: Cytochrome P450 1A2 (Homo sapiens) (UniProt P05177); test: Cytochrome panel assay with activity outcomes; conditions: recombinant CYP, pro-luciferin dealkylation, luminescence, p450-cyp1a2; series mostly up to 57.1 µM
% is set by controls: 0 for no effect and ±100 for the full control effect.

Sequence of Cytochrome P450 1A2 (Homo sapiens) (P05177 whole entry, looked up): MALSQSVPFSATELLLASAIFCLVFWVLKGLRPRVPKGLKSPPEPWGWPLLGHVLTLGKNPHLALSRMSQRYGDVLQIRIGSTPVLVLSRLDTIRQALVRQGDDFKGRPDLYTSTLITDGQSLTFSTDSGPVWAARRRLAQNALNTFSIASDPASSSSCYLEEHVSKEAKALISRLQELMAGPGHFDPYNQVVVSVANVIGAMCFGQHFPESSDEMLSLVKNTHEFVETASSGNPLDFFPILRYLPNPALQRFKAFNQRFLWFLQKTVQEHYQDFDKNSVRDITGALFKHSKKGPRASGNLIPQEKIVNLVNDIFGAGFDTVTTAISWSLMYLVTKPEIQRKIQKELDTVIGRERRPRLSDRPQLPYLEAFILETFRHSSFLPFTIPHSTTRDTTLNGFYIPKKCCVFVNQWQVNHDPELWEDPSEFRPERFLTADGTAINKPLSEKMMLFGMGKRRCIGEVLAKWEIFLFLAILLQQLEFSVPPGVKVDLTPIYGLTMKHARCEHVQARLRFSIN

Compound | AC50 | activity, negative = inhibition
COCCn1c(=O)c(-c2cccc(Cl)c2)nc2cncnc21 | 0.631 µM (active) | –
O=C(CSc1nc(-c2ccccc2)cs1)N1CCc2ccccc21 | 2.51 µM (active) | –
C/C(=N\OC(=O)NC1CCCCC1)c1sc(-c2ccccc2)nc1C | 7.08 µM (active) | –
CC12c3ccccc3C(c3ccccc31)C1C(=O)N(Cc3cccnc3)C(=O)C12 (stereo not given) | inactive | –
OC(CNCc1ccc(F)cc1)(c1ccc(F)cc1)c1ccc(F)cc1 | inactive | –
CCOc1ccc2nc(C)cc(Nc3ccc4c(c3)OCCO4)c2c1 | 4.47 µM (active) | –
COc1cc(NCCC(=O)O)c2ncccc2c1 | – | -18.1% [at 11.4 µM]
CN(C)C(=O)CCc1nc(-c2ccc(C(C)(C)C)cc2)no1 | 6.31 µM (active) | –
COc1ccccc1-c1ccc2ncnc(N3CCOCC3)c2c1 | 0.631 µM (active) | –
CCNc1ncc2nc(C)c(=O)n(Cc3cccc(OC)c3)c2n1 | 3.16 µM (active) | –
NC(=O)CNCCC(c1ccccc1)c1ccccc1 | inactive | –
O=[N+]([O-])/C=C/c1cn(Cc2ccccc2)c2ccccc12 | 3.55 µM (active) | –
CO[C@H]1COC(=O)C/C=C\[C@@H](C)[C@H](OC)COC(=O)[C@H]2CCCN2C(=O)C/C=C\[C@@H]1C | – | 3.92% [at 11.4 µM]
CCNc1ncc2nc(-c3cc(F)cc(F)c3)c(=O)n(C)c2n1 | 2 µM (active) | –
CN(CCO)c1cc(Sc2nc3ccccc3s2)c2nonc2c1[N+](=O)[O-] | 14.1 µM (active) | –
Cn1cc(-c2nnc(-c3ccccc3)o2)c2ccccc21 | 2 µM (active) | –
CC(=O)NCCNc1ncnc2ccc(-c3ccoc3)cc12 | 12.6 µM (active) | –
CCCCN1CCC(n2c(=O)[nH]c3ccccc32)CC1 | inactive | –
O=C(NC1CCCC1)C(c1ccc(F)cc1)N(Cc1ccc(F)cc1)C(=O)c1ccn[nH]1 (stereo not given) | inactive | –
CCOC(=O)c1nn(-c2ccccc2)c(-c2ccccc2)c1C(=O)c1ccccc1 | inactive | –
Cc1cnc(NC(=O)CSc2ccc(Cl)cc2)s1 | 3.16 µM (active) | –
Cc1ccc(Cn2ccc(NC(=O)c3cc4nc(-c5ccco5)cc(C(F)(F)F)n4n3)n2)cc1 | inactive | –
CC(=O)NNC(=O)C(O)(c1ccccc1)c1ccccc1 | inactive | –
COc1ccc(NC(=O)CN(C)S(=O)(=O)c2ccc(Cl)cc2)c([N+](=O)[O-])c1 | inactive | –
Cc1cccc(NC(=O)c2cc(N3C(=O)CCC3=O)ccc2Cl)n1 | inactive | –

Compound | AC50 | activity, negative = inhibition
O=C(O)CCNc1ncnc2nc[nH]c12 | – | -6.59% [at 11.4 µM]
CC1CCN(S(=O)(=O)c2ccc3c(c2)C(=NO)c2cc(S(=O)(=O)N4CCC(C)CC4)ccc2-3)CC1 | inactive | –
COc1ccccc1CNC(=O)Cn1nnc(-c2ccncc2)n1 | 12.6 µM (active) | –
Clc1ccc(Nc2ncn[nH]2)cc1 | 4.47 µM (active) | –
COC(=O)N1CCC2(CCCN(Cc3nccs3)C2)CC1 | inactive | –
CCS(=O)(=O)N1CCC(C(=O)NCc2ccc(F)cc2Cl)CC1 | inactive | –
O[C@@](CCN1CCCCC1)(c1ccccc1)[C@@H]1C[C@H]2C=C[C@@H]1C2 | inactive | –
CCCCN(C(=S)Nc1ccccc1)C1CCS(=O)(=O)C1 (stereo not given) | inactive | –
Cc1[nH]nc(-c2ccc(OCc3cnn(-c4ccccc4)c3)cc2O)c1Oc1ccccc1F | 22.4 µM (active) | –
CCCNC(=O)CSc1nc(-c2cccs2)cc(C(F)(F)F)n1 | 2.51 µM (active) | –
COc1ccc(C2/C(=C(/O)c3ccccc3)C(=O)C(=O)N2CC(C)O)c(OC)c1 (stereo not given) | inactive | –
O=C1C=C(NCC2CCCO2)C2(CCCCC2)O1 (stereo not given) | inactive | –
CCN1CCN(C(=S)c2ccc(Br)cc2)CC1 | 15.8 µM (active) | –
CCOc1ccc(C2=Nn3c(nnc3-c3ccco3)SC2)cc1 | 2 µM (active) | –
CO[C@H]1COC(=O)C/C=C\[C@H](C)COC(=O)[C@@H](OCc2ccccc2)/C=C\[C@@H]1C | – | -6.26% [at 11.4 µM]
Cc1ccc([N+](=O)[O-])cc1NC(=S)NC(=O)C(C)(C)C | 0.2 µM (active) | –
O=C(NC1CCCC1)c1cccnc1N1CCCCCC1 | 15.8 µM (active) | –
CCCn1nc2cc(C(=O)NC3CCCc4ccccc43)ccc2c1OCC (stereo not given) | inactive | –
COc1cccc(N(CC(=O)Nc2cccc(C(C)=O)c2)S(C)(=O)=O)c1 | inactive | –
C[N+](C)(C)CC(=O)O | inactive | –
O=C(c1ccco1)N1CCC2(CC1)CN(C(c1ccccc1)c1ccccc1)C2 | inactive | –
NC(=O)NCc1ccc(Cl)cc1 | inactive | –
CCOC(=O)CSc1n[nH]c(NC(=O)c2cccc(C(F)(F)F)c2)n1 | 3.16 µM (active) | –
CNc1nc(-c2ccccc2C(F)(F)F)nc2ccccc12 | 0.251 µM (active) | –
O=S(=O)(c1ccccc1)N1CCC2(CCCN(Cc3ccncc3)C2)CC1 | 12.6 µM (active) | –

Compound | AC50 | activity, negative = inhibition
Cn1c(=O)c2c(nc(Cc3ccccc3)n2CC(=O)O)n(C)c1=O | – | -13.2% [at 2.29 µM]
C[C@@H]1C[C@@H]2[C@H]3CCC4=CC(=O)C=C[C@]4(C)[C@]3(Cl)[C@@H](O)C[C@@]2(C)[C@@]1(O)C(=O)CO | inactive | –
CCN(CC)C(=O)CSc1nnc(CNc2ccc(F)cc2)o1 | inactive | –
CCOc1ccc(Cl)cc1CNCCNCCO | 15.8 µM (active) | –
CCc1ccc(C(C(=O)NCc2ccc(OC)cc2)N(CCOC)C(=O)Cc2cccs2)cc1 (stereo not given) | inactive | –
COc1ccc(Oc2ncc3nc(C)c(=O)n(C[C@H]4CCCO4)c3n2)cc1 | 12.6 µM (active) | –
CCc1ccc(Nc2ncccc2C#N)cc1 | 1.26 µM (active) | –
Cn1cccc1C(=O)N1CCC2(CC1)CN(C(=O)Nc1ccccc1)C2 | inactive | –
COc1ccc(CCC(C)NC2C3CC4CC(C3)CC2C4)cc1 (stereo not given) | inactive | –
CCOC(=O)c1cc2c(=O)n3ccccc3nc2n(CCOC)c1=NC(=O)C(C)(C)C | 3.16 µM (active) | –
CCOc1ccc(N(C(=O)/C=C/C(=O)Nc2cc(C)on2)C(C(=O)NC2CCCC2)c2ccccc2C)cc1 (stereo not given) | inactive | –
O=C(O)[C@@H]1[C@@H](C(=O)NCc2cccnc2)[C@@H]2C=C[C@@H]1O2 | – | -0.421% [at 2.29 µM]
CN(C)c1ncc2nc(-c3ccccc3)c(=O)n(C3CC3)c2n1 | 2.51 µM (active) | –
Oc1cccc(-c2nc3c4c(ncn3n2)-c2ccccc2CC42CCCC2)c1 | 10 µM (active) | –
CN[C@@H](c1ccncc1)[C@@H](NC)c1ccncc1 | – | -13.3% [at 11.4 µM]
O=C(N/N=C\c1ccc(Sc2ccccn2)o1)c1cccc(Br)c1 | 15.8 µM (active) | –
CCc1ccc2[nH]c(O)c(N=Nc3nc(-c4ccccc4)cs3)c2c1 | 10 µM (active) | –
C#C[C@@]1(O)CC[C@@H]2[C@@H]3CCC4=CC(=O)CC[C@@H]4[C@H]3CC[C@]21CC | inactive | –
CC(=O)N1CCC2(CCCN(c3cccc(-c4ccccc4)c3)C2)CC1 | 5.01 µM (active) | –
Cc1ccc2c(c1)C1(SCCS1)C(=O)N2 | 0.891 µM (active) | –
CC(NC(=O)Cn1cnc([N+](=O)[O-])n1)c1ccccc1 (stereo not given) | inactive | –
COC(=O)[C@]1(C)CCC(c2ccc(C)cc2)=C(CC(=O)O)C1 | – | -8.38% [at 2.29 µM]
C=CCNC(=S)Nc1ccc2nc(C)c(C)nc2c1 | 4.47 µM (active) | –
CC(=O)c1cccc(NC(=O)CSCc2ccccc2)c1 | 2 µM (active) | –
Cc1cnc(CNc2cc(-c3ccccc3C)ncn2)cn1 | 12.6 µM (active) | –

Compound | AC50 | activity, negative = inhibition
Cc1ccc(/C=N\NC(=O)c2cc(OCC(F)(F)F)ccc2OCC(F)(F)F)cc1 | inactive | –
O=C1Cc2c([nH]c3ccc(Br)cc23)-c2ccccc2N1 | 0.158 µM (active) | –
CC(C)CCOc1ccc(NC(=O)C2OC3OC(C)(C)OC3C3OC(C)(C)OC23)cc1 (stereo not given) | inactive | –
COc1cccc2c(=O)c(C(=O)NCc3cccs3)c[nH]c12 | 0.631 µM (active) | –
CN(Cc1ccco1)c1ccnc(-c2ccccc2C(F)(F)F)n1 | 2.51 µM (active) | –
CN(C)C(=O)c1ccc(-n2nc(C(F)(F)F)c3c2CCCC3)cc1 | 22.4 µM (active) | –
Cc1ccc(C)c(N2CCN(C(=O)C3CCN(S(=O)(=O)c4cccc5nsnc45)CC3)CC2)c1 | inactive | –
COc1ccc(-n2c(=O)c(-c3cccs3)nc3cnc(Nc4cccc(OC)c4)nc32)cc1 | inactive | –
FC(F)(F)c1cc(CN2CCCC3(CCNCC3)C2)cc(C(F)(F)F)c1 | inactive | –
COC(=O)N1CCC2(CC1)CN(c1ccccn1)C2 | inactive | –
C[C@@H]1CCCN(C[C@@H](O)CN2CCCc3ccccc32)C1 | – | -10.7% [at 11.4 µM]
COc1cc(OC)c2cc(-c3ccncc3)cnc2c1 | 0.2 µM (active) | –
c1ccc2nc(C3=NCCN3)ccc2c1 | 5.01 µM (active) and 794 nM (active) | –
COC(=O)[C@](C)(N)Cc1ccc(O)cc1 | inactive | –
CS(=O)(=O)N1CCC[C@@]2(CCN(C(=O)Nc3cccc(F)c3)C2)C1 | inactive | –
CCOc1cc(C)ccc1OCc1nnc(SCC(=O)c2cccc([N+](=O)[O-])c2)n1CC | inactive | –
COc1cc([C@H]2c3cc4c(cc3[C@@H](O)[C@@H]3COC(=O)[C@H]23)OCO4)cc(OC)c1OC | inactive | –
CC1CCN(CCCn2c(=S)[nH]c3ccc(N4CCOCC4)cc3c2=O)CC1 | inactive | –
COc1ccc(CCNC(=O)C2CCN(S(=O)(=O)N3CC(C)CC(C)C3)CC2)cc1OC (stereo not given) | inactive | –
CCOC(=O)c1cnc(N(C)C)nc1SC(=N)N | – | -22.6% [at 2.29 µM]
Cc1ccccc1NC1=NC(=S)N(c2ccccc2)C12CCOC(C)(C)C2 (stereo not given) | inactive | –
Cc1ccc(OCC(=O)N2CCN(c3ccc([N+](=O)[O-])c(N4CCOCC4)c3)CC2)cc1 | inactive | –
C[C@@]12CCC(=O)C=C1CC[C@@H]1[C@@H]2[C@H](O)C[C@]2(C)[C@@H]1CC[C@]2(O)C(=O)COC(=O)CCC(=O)O | inactive | –
O=C(CCC1CCCCC1)Nc1c2c(nn1-c1ccc(F)cc1)CS(=O)(=O)C2 | inactive | –
COc1ccc(Oc2ncc3ncc(=O)n(C[C@H]4CCCO4)c3n2)cc1 | 6.31 µM (active) | –

Source: PubChem BioAssay AID1851 (National Center for Advancing Translational Sciences (NCATS), 2009)
